According to PubChem BioAssay (NCI):
The panel holds about 83,000 compounds, 20% with a hit somewhere; the sample as a whole holds those more often.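 The endpoint reported here, percent growth, reads 100 for growth as untreated, 0 for no net growth and -100 for all cells dead.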 Values without a mark were called inactive. Activity calls are given as the source filed them. The calls were made as follows: active = growth percent below 10; inactive = the rest.

Legend:
Test in all cases: NCI-60 one-dose screen, 48 h (100 = growth as untreated, 0 = no growth, -100 = all killed)
Settings in all cases: 10 µM unless noted
NCI-H23 lung = test system: NCI-H23 lung
NCI-H226 lung = test system: NCI-H226 lung
NCI-H322M lung = test system: NCI-H322M lung
HOP-62 NSCLC = test system: HOP-62 NSCLC
NCI-H460 lung = test system: NCI-H460 lung
HOP-92 NSCLC = test system: HOP-92 NSCLC
NCI-H522 lung = test system: NCI-H522 lung
A549/ATCC NSCLC = test system: A549/ATCC NSCLC
786-0 renal = test system: 786-0 renal
COLO 205 colon = test system: COLO 205 colon

Structure (SMILES)	growth (NCI-H23 lung)	growth (NCI-H226 lung)	growth (NCI-H322M lung)	growth (HOP-62 NSCLC)	growth (NCI-H460 lung)	growth (HOP-92 NSCLC)	growth (NCI-H522 lung)	growth (A549/ATCC NSCLC)	growth (786-0 renal)	growth (COLO 205 colon)
CS(=O)(=O)O[C@@H]1C(=O)N(c2cc3c4ccccc4ccc3c3ccccc23)[C@H]1c1ccc(F)cn1	49.5%	63.2%	67%	35.2%	16.4%	57%	-19.9% (active)	47.1%	26.2%	48.4%
COc1cc(C2=NNC(c3ccc(N(C)C)cc3)C2)cc(OC)c1OC (stereo not given)	36.1%	62.2%	46.2%	36.4%	10.5%	29.2%	-6.25% (active)	24.5%	23%	5.74% (active)
C#C[C@@]1(O)[C@@H](CO)O[C@@H](n2ccc3c(N)ncnc32)[C@@H]1O	-20.7% (active)	-54.4% (active)	14.5%	4.56% (active)	0.612% (active)	-15.8% (active)	-18.4% (active)	-19.4% (active)	4.14% (active)	-55.2% (active)
NC(=O)c1ccc(C2C3=C(CCCC3=O)OC3=C2C(=O)c2ccccc2C3=O)cc1 (stereo not given)	-34.7% (active)	113%	104%	23.6%	7.97% (active)	71.2%	-26.5% (active)	26.7%	94.8%	-1.47% (active)
COc1cc([C@H](C)c2ccc3ccccc3c2)cc(OC)c1OC	30.1%	68.2%	55.9%	36.7%	8.84% (active)	66.3%	10.1%	24.6%	39.6%	-3.69% (active)
[2H]c1nc(Nc2ncc3cc(C(=O)N(C)C)n(C4CCCC4)c3n2)c([2H])c([2H])c1N1C([2H])([2H])C([2H])([2H])NC([2H])([2H])C1([2H])[2H]	67.1%	74.6%	71.5%	52.3%	59.1%	65.8%	61.8%	45%	52.9%	28.1%
NS(=O)(=O)c1ccc(C2C3=C(CCCC3=O)OC3=C2C(=O)c2ccccc2C3=O)cc1 (stereo not given)	-31.3% (active)	-56.7% (active)	6.58% (active)	-89.8% (active)	-71.4% (active)	-31.7% (active)	-73.7% (active)	-34.9% (active)	-90.7% (active)	-80.3% (active)
N#Cc1c(-c2ccc(F)cc2)nc(N/N=C/c2c[nH]c3ccccc23)nc1N1CCOCC1	91.8%	125%	66.5%	69.6%	16.5%	68.1%	46.3%	47.1%	-24.4% (active)	40.1%
Nc1c(C(=O)Nc2ccccn2)sc2nc3c(cc12)CCCCCC3	41%	42.1%	33%	17.8%	6.37% (active)	30.8%	6.47% (active)	14.1%	10.7%	8.74% (active)
CCOC(=O)C1=C(C)n2nc(CC#N)c(C#N)c2NC1c1ccc(Cl)cc1 (stereo not given)	86.3%	81.8%	91.7%	91.5%	105%	90%	95.4%	104%	106%	103%
C=C1C(=O)O[C@H]2[C@H]1CC/C(COC(=O)CCCCCCC(=O)OC/C1=C/CC[C@@]3(C)O[C@H]3[C@H]3OC(=O)C(=C)[C@@H]3CC1)=C\CC[C@@]1(C)O[C@@H]21	25.1%	65.2%	99.5%	83.6%	77.7%	34%	-81% (active)	97.2%	20.9%	-64.6% (active)
Cc1cc(Nc2nc(SCc3ccc(C(=O)Nc4ccc(F)cc4N)cc3)nn3cccc23)n[nH]1	42.8%	51.6%	52.8%	23.4%	9.98% (active)	53.6%	-14.8% (active)	30.8%	44.1%	-39.9% (active)
COc1ccc(-c2[nH]c3ccc(OC)cc3c2C=C(C#N)C#N)cc1	32.9%	59.7%	58.8%	32.5%	17.2%	20.3%	-8.75% (active)	32.5%	28.9%	5.59% (active)
COC(=O)CCc1n(Cc2ccc3ccccc3c2)c2ccccc2[n+]1Cc1ccc2ccccc2c1	-7.39% (active)	17.7%	36.6%	19%	6.29% (active)	-34.4% (active)	-29.4% (active)	38.3%	15.4%	-57.3% (active)
O=C(Nc1cc(Br)ccn1)c1cc2cc(Nc3nc(-c4ccccc4)nc4ccccc34)ccc2oc1=O	98.6%	117%	111%	103%	106%	105%	95.2%	104%	94.2%	105%
O=C(Nc1ccc(S(=O)(=O)NC2CCCCCC2)cc1)C(c1ccccc1)S(=O)(=O)c1ccc(F)cc1 (stereo not given)	9.28% (active)	-21.5% (active)	17.1%	-17.4% (active)	1.37% (active)	-12.2% (active)	-16% (active)	-12.4% (active)	20.4%	-18% (active)
NS(=O)(=O)c1ccc(N2Cc3cc(Cl)ccc3OC3=C2C(=O)N(CC2CCCCC2)C3=O)cc1	-36.5% (active)	-23.5% (active)	65.4%	-60.9% (active)	-55.1% (active)	-76.6% (active)	-68.6% (active)	-43.5% (active)	-84.7% (active)	-83.2% (active)
CCN1CCC[C@H]1c1cc(O)c2c(c1OC)C[C@H]1C[C@H]3[C@H](N)C(=O)C(C(N)=O)=C(O)[C@@]3(O)C(=O)C1=C2O	-16.7% (active)	1.47% (active)	-2.43% (active)	-12% (active)	2.84% (active)	-3.43% (active)	-21.4% (active)	6.12% (active)	3.89% (active)	-18.7% (active)
Cc1nccc2c3ccc(OCc4cn(-c5ccc(Cl)cc5)nn4)cc3n(CC(C)C)c12	14.1%	42%	66.1%	35.6%	17%	8.37% (active)	1.04% (active)	30.7%	2.68% (active)	-22.6% (active)
COc1cc(-c2csc(NC(=O)Nc3ccc(Cl)cc3)n2)cc(OC)c1OC	11.3%	32.6%	64.8%	38.5%	24.9%	7.26% (active)	3.25% (active)	17.8%	47.5%	13.2%
Cc1cc(C)cc(Nc2nccc(-c3c(-c4ccc(F)cc4)ncn3C3CCNCC3)n2)c1	43.1%	32.3%	32.2%	25.4%	-5.36% (active)	26.7%	-36.2% (active)	6.65% (active)	11.8%	-66% (active)

Structure (SMILES)	growth (NCI-H23 lung)	growth (NCI-H226 lung)	growth (NCI-H322M lung)	growth (HOP-62 NSCLC)	growth (NCI-H460 lung)	growth (HOP-92 NSCLC)	growth (NCI-H522 lung)	growth (A549/ATCC NSCLC)	growth (786-0 renal)	growth (COLO 205 colon)
CSc1nc(-c2ccco2)c2c(N)[nH]nc2n1	97.7%	102%	97.8%	84.6%	97.6%	109%	79.4%	100%	93.4%	123%
CCCCc1n(Cc2ccc3ccccc3c2)c2ccccc2[n+]1Cc1ccc2ccccc2c1	-83.9% (active)	-72.7% (active)	-82.3% (active)	-76.8% (active)	-81.1% (active)	-70.7% (active)	-77.2% (active)	-72.3% (active)	-80.1% (active)	-66.9% (active)
O=CN1N=C(c2ccc3c(c2)OCO3)CC1c1cccc(Nc2ccnc3cc(C(F)(F)F)ccc23)c1 (stereo not given)	68.9%	69.2%	107%	81.2%	86.4%	73%	68.3%	83.9%	90.7%	67.5%
CCc1n(Cc2ccc3ccccc3c2)c2ccccc2[n+]1Cc1ccc2ccccc2c1	28.8%	64.9%	90.7%	81.3%	53.6%	21.8%	12.1%	74.2%	89%	25%
c1ccc(-c2n(Cc3ccc4ccccc4n3)cc[n+]2Cc2ccc3ccccc3n2)cc1	22.9%	36.2%	85.9%	74.3%	41.6%	-6.03% (active)	16.2%	73.3%	77.7%	-49.3% (active)
CCOC(=O)c1ccc(Nc2ncnc3ccc(NC(=O)c4ccccc4)cc23)cc1	83.7%	78.2%	95.6%	98.8%	95.5%	86.4%	73.3%	91.5%	86.8%	104%
N#CC1(C#N)C2=C(CCCC2)NC(c2c(F)cccc2Cl)C1(C#N)C#N (stereo not given)	82%	92.1%	91.1%	72.1%	95.1%	42.9%	-14.1% (active)	92.6%	88.7%	91.4%
CCOc1ccc(C2N(c3cc(OC)c(OC)c(OC)c3)C(=O)C2(F)F)cc1 (stereo not given)	33.6%	71%	67.2%	40.8%	12.7%	55.6%	19.3%	33.6%	64.7%	10.8%
COc1ccc(NC(=O)c2ccc(Nc3ncnc4[nH]c(C)c(C)c34)cc2)cc1	102%	106%	101%	108%	98.4%	111%	97.4%	94.8%	101%	115%
CC(C)(C)c1ccc(O)c(Cc2cc(C(C)(C)C)ccc2O)c1	94.7%	89.9%	102%	85.9%	104%	-39.4% (active)	87%	92.4%	94.2%	110%
CCCNc1nc(C)[nH]c(=O)c1S	102%	122%	85.3%	119%	111%	-2.9% (active)	91%	110%	110%	115%
C=C(C)[C@@H]1CC[C@]2(C(=O)n3ccnc3)CC[C@]3(C)[C@H](CC[C@@H]4[C@@]5(C)CCCNC(C)(C)[C@@H]5CC[C@]43C)[C@@H]12	38.8%	64.5%	66.9%	66.3%	-71.8% (active)	51.5%	50.7%	23%	29.9%	-69.8% (active)
CC(=O)[C@@H]1CC[C@]2(C(=O)O)CC[C@]3(C)[C@H](CC[C@@H]4[C@@]5(C)Cc6c([nH]c7ccccc67)C(C)(C)[C@@H]5CC[C@]43C)[C@@H]12	54.4%	64%	77.3%	74.8%	44.9%	80%	46.4%	31.4%	75.1%	79.6%
O=C(CCc1nnco1)c1nc2ccc([N+](=O)[O-])cc2[nH]1	86.3%	99.4%	99.1%	113%	108%	119%	101%	100%	111%	121%
O=C(CCCCCCCCC(=O)Nc1cccc(C2=NCCN2)c1)Nc1cccc(C2=NCCN2)c1	75.8%	101%	105%	102%	93.6%	90.5%	70.3%	96.6%	100%	92.2%
CC(=O)Oc1c2c(nc3c1c1ccccc1n3Cc1ccccc1)-c1ccccc1C2	72%	85.9%	92.2%	79.7%	98.2%	90.5%	51%	85.7%	91.8%	97.9%
Cc1ccn2c3c(c(C(=O)O)c2c1)C(=O)c1ccccc1C3=O	2.03% (active)	114%	6.55% (active)	45.5%	-22.4% (active)	96.8%	82.5%	-39.6% (active)	84.2%	42.1%
CC[C@]12C=CCN3CC[C@@]4(c5ccc(OC)cc5N(C)[C@H]4[C@@](O)(C(=O)OC)[C@@H]1OC(=O)CCC(=O)O[C@H]1CC[C@H]4[C@@H]5CC[C@H]6CC(=O)CC[C@]6(C)[C@H]5CC[C@]14C)[C@@H]32	38.5%	35.4%	68.3%	32.7%	13.8%	-2.92% (active)	2.12% (active)	13.2%	30.8%	-22.1% (active)
S=C(Nc1ccc(Cl)cc1)c1ccccn1	83%	88.1%	97.2%	78.3%	101%	77.1%	73.7%	88.9%	93.2%	110%
C=CCn1c(SCC(=O)Nc2ccc(C(=O)/C=C/c3cc(OC)c(OC)c(OC)c3)cc2)nnc1-c1ccccc1	93%	88.5%	104%	117%	89.8%	150%	82.8%	85.1%	93.1%	101%
O=C1CS/C(=N/c2nnc(-c3ccc(O)cc3)s2)N1	90%	105%	110%	83.7%	107%	111%	88.6%	89.9%	95%	97.7%
